Compounds with a hit are over-represented: about 6.2% of the library has one in this group of screens.
ATXN viability – Viability Counterscreen for Primary qHTS for Inhibitors of ATXN expression; AID 651635, 2014; 0.49% of 400,000 active; Potency, µM (doses to about 56.7 µM), hits mostly cytotoxic; S2 cells (HEK-293 line with an ATXN2-luciferase reporter) viability, CellTiter-Fluor protease fluorescence, 24 h; further: nearly all actives have a fitted effect of over 40% in size
KB-V1 cytotox – qHTS assay for MDR1-selective chemotherapeutics: Primary screen using the drug-selected MDR subline cells KB-V1. KB-V1 MDR cells viability, CellTiter-Glo, 72 h. Potency, µM (titrated, usually from 46.1 µM), actives largely listed as cytotoxic. 3.4% of 400,000 active; further: on the % scale 0 is the no-effect control and ±100 the full control effect; nearly all actives have a fitted effect of over 60% in size
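Readout: CellTiter-Glo luminescence, 10 min after addition. Cells: KB-V1 MDR subline, 72 h at 37 degrees C with compound. Analysis: corrected, normalized data fitted to concentration-effect curves.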
HT1080 IDH1KD tx – qHTS for induction of synthetic lethality in tumor cells producing 2HG: qHTS for the HT-1080-IDH1KD cell line; Potency, µM (highest dose often 46.1 µM), for the others: at the highest dose activity, negative = toxicity, actives largely listed as cytotoxic; HT-1080 IDH1 knockdown viability, ATP luminescence, 48 h; 2% of 360,000 active;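 further: 0% = DMSO wells and -100% = cell-free medium wells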
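CellTiter-Glo luminescence after 48 h compound exposure at 37 degrees C of IDH1-knockdown HT-1080 cells in 5% FBS RPMI. %Activity scaled between DMSO wells and cell-free media wells, with curves fitted and assigned curve classes.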
ATXN2 expr inh – Primary qHTS for Inhibitors of ATXN expression | HEK-293 ATXN2-luciferase reporter, luminescence, 24 h | Potency, µM (top dose mostly 57 µM), for the others: at the top dose activity change, negative = inhibition, actives largely listed as inhibitors | 0.72% of 360,000 active | AID 1745845, 2022; further: on the % scale 0 is the no-effect control and ±100 the full control effect; nearly all actives have a fitted effect of over 55% in size
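ATXN2-luciferase reporter cells (luciferase flanked by upstream and downstream ATXN2 gene portions) were treated 24 h at 37 °C with compounds at up to 57 uM. SteadyGlo luminescence gave expression; GF-AFC fluorescence gave viability.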
KB-3-1 tox – qHTS assay for MDR1-selective chemotherapeutics: Primary screen using the parental adenocarcinoma cell KB-3-1. AID 1347075, 2019. KB-3-1 viability, CellTiter-Glo ATP luminescence, 72 h. Potency, µM (highest dose often 46.1 µM), actives largely listed as cytotoxic. 1.4% of 400,000 active; further: on the % scale 0 is the no-effect control and ±100 the full control effect; nearly all actives have a fitted effect of over 60% in size
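Using CellTiter-Glo luminescence, growth of non-resistant KB-3-1 adenocarcinoma cells is assessed 72 h after pin-tool compound addition at 37 °C. Normalized responses across the concentration series yield fitted curves.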
HT1080-NT tox – qHTS for induction of synthetic lethality in tumor cells producing 2HG: qHTS for the HT-1080-NT fibrosarcoma cell line; AID 686970, 2013; 1.6% of 360,000 active; Potency, µM (top dose mostly 46.1 µM), for the others: at the highest dose activity, negative = less viability, usual class: cytotoxic; HT-1080-NT fibrosarcoma viability, CellTiter-Glo ATP luminescence, 48 h;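 further: NT is the 2HG producing partner of a matched IDH1 knockdown line; 0% = DMSO-treated cells and -100% = media-only wells without cells; nearly all actives have a fitted effect of over 55% in size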
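Viability of the 2HG-overproducing fibrosarcoma line after 48 hours of compound exposure at 37 degrees C was determined by luminescence with CellTiter-Glo, and concentration-effect curves were then fitted and categorized.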
Active calls of the source: *; i = inactive; u = inconclusive; x = no result given; [ ] = remark or other dose. The call rests on the fitted dose curve; in most records, active means well fitted curve in the direction sought with a large enough effect; inconclusive means small, poorly fitted or top-dose-only effect, or another doubt; inactive means no such curve, though single readings can be large; an effect the other way counts as inactive or inconclusive. Potency means the concentration at half of the fitted maximal effect.

SMILES	ATXN viability	KB-V1 cytotox	HT1080 IDH1KD tx	ATXN2 expr inh	KB-3-1 tox	HT1080-NT tox
COc1cc(CNC2CCCC2)cc(Cl)c1OCc1ccc(F)cc1	u	u	21µM*	u	u	16µM*
Cc1c(Cl)ccc2sc(N3CCN(C(=O)c4ccco4)CC3)nc12	u	u	x	u	i	x
Cc1ccc(CNC(=O)CCc2c(C)nc3nc(C)nn3c2C)cc1	i	i	x	12%	i	x
Cc1ccc(Cn2ccnc2SCC(=O)Nc2nnc(C)s2)cc1	i	i	x	14%	i	x
C/C(=N\NC(=O)c1cccc([N+](=O)[O-])c1)c1cccc(NC(=O)C2CC2)c1	i	i	u	4%[11.3 µM]	i	u
CCC(C)c1ccc(NC(=S)NCc2cccnc2)cc1 (centres undefined)	i	18µM*	10%	7%	u	23%
O=C(CCn1cnc2onc(-c3ccc(F)cc3)c2c1=O)N1CCN(c2ccccc2F)CC1	i	i	x	7%	i	x
Cc1cccc(N2CCN(Cc3cn(C)nc3-c3ccccc3F)CC2)n1	i	u	1.8µM*	-37%	5.8µM*	u
Cc1c(CNCc2ccc(Cl)cc2)c(C(=O)O)c(C)n1Cc1ccc(F)cc1	i	i	x	-3%	i	x
CCC(CC)C(=O)N1c2ccccc2C(C)(c2ccccc2)CC1(C)C (centres undefined)	i	i	x	-33%	i	x
Cn1c(=O)c(-c2c(Cl)cccc2Cl)cc2cnc(Nc3cccc(C(=O)O)c3)nc21	x	x	x	51%	x	x
COc1cc(C(=O)Nc2ccc3ccccc3c2)cc(OC)c1OC	i	u	0.58µM*	22%	u	1.3µM*
Cc1ccc(C(C(=O)NC2CCCC2)N(C(=O)Cc2cccs2)c2ccc3c(c2)OCCO3)cc1 (centres undefined)	i	21µM*	-13%	-12%	i	-7%
COc1cccc(NC(=O)CN(C)CC(=O)c2c(C)[nH]c3ccccc23)c1	u	i	-1%	-16%	i	-2%
CCCN1C(=O)/C(=C/c2ccc(C)s2)SC1=Nc1ccc(OC)cc1	i	u	13%	-10%	i	5%
O=C(CCl)N(Cc1ccccc1)c1ccccc1	i	i	16µM*	0%	u	10µM*
CC(C)(C)c1ccc(C2CC2C(=O)N/N=C\c2ccc[nH]2)cc1 (centres undefined)	u	u	1.6µM*	u	15µM*	2.6µM*
O=C(CNC(=O)c1ccccc1F)NCCN1C(=O)S/C(=C\c2ccccc2Cl)C1=O	i	u	3%	2%	i	0%
Cc1cccc(NC(=O)c2nc[nH]c2C(=O)NCCCCCNC(=O)OC(C)(C)C)c1	x	u	u	u	u	26µM*
CCc1nnc(NC(=O)c2ccc(OC)c(S(=O)(=O)N3CCCC3)c2)s1	i	21µM*	-12%	-7%	i	0%
CC(C)n1ncc2c(C(=O)Nc3ccc(S(C)(=O)=O)cc3)cc(C3CC3)nc21	i	i	1%	x	i	-13%
COC(=O)c1ccc(S(=O)(=O)N2C3CCC2CC(NC(=O)NC2CCCCC2)C3)cc1 (centres undefined)	i	i	-12%	-23%	i	-2%
CCCn1nnnc1SCC(=O)NCc1ccc(OC)cc1	i	i	7%	0%	i	8%
Nc1ncnc2nn(C3OC(CO)C(O)C3O)nc12 (centres undefined)	u	u	13µM*	x	i	u
COc1ccc(-c2nc(-c3ccccc3OC)no2)cc1OC	i	6.5µM*	-19%	44%	u	-4%
SMILES	ATXN viability	KB-V1 cytotox	HT1080 IDH1KD tx	ATXN2 expr inh	KB-3-1 tox	HT1080-NT tox
CC1CC/C(=C\c2ccc3c(c2)OCO3)C(=O)/C1=C/c1ccc2c(c1)OCO2 (centres undefined)	i	i	u	32%	26µM*	u
COc1cc(C)nc(NCc2ccccc2)n1	i	i	-11%	u	i	0%
Cc1oc(-c2ccccc2)nc1Cn1cccc1C1=NC(c2ccccc2)CO1 (centres undefined)	i	12µM*	u	-29%	16µM*	-13%
CCOc1ccccc1NC(=O)Cn1nc2c3cc(F)ccc3n(Cc3cccc(C)c3)cc-2c1=O	i	i	x	16%	i	x
CC1=NN(C(N)=S)C(=O)C1N=Nc1cccc(Cl)c1 (centres undefined)	u	i	-19%	37%	i	-14%
O=C(/C=C/c1ccccc1)Nc1cc(-c2nc3ccccc3o2)ccc1Cl	i	i	x	32%	i	x
CC(=C\c1ccco1)/C=C(\C#N)C(=O)NCCc1c[nH]c2ccccc12	i	23µM*	12%	-6%	i	-1%
COc1cc(OC)cc(C(=O)NCc2ccc(-n3cccc3)cc2)c1	i	u	u	5%	u	-19%
COC(=O)C1CCN(Cc2ccc(OCCCN3CCN(c4ccc([N+](=O)[O-])cc4)CC3)cc2)CC1	i	u	15µM*	x	i	-21%
COc1ccccc1-c1ccc(C(=O)NCCN2CCOCC2)c(N2CCN(c3ccccc3F)CC2)n1	i	x	x	x	x	x
CCCc1cc(=O)oc2c3c(cc(OCC(=O)N[C@@H](C)C(=O)O)c12)OC(C)(C)CC3	i	i	26%	-16%	i	10%
CCOc1ccc(S(=O)(=O)Nc2ccc3oc(C)c(C(=O)OC(C)C)c3c2)cc1	u	13µM*	x	-25%	u	x
CC1CCN(C(=O)CN2CCSc3ccc(S(=O)(=O)N(C)C)cc32)CC1	u	u	x	-3%	i	x
COc1cc2c(C(=O)N3CCN(c4ccccc4C)CC3)c(C)oc2cc1Br	i	5.8µM*	12%	2%	u	5%
COc1cccc(NC(=O)Cn2c(=O)n(CCC(=O)NCc3ccccc3OC)c(=O)c3ccccc32)c1	u	i	x	u	i	x
COc1ccc(NC(=O)c2c(Cl)n(C)c3ccccc23)cc1	u	5.8µM*	u	23%	2.9µM*	18µM*
